# This is a sample that favours compounds with a hit; in the whole collection about 3.8% have one here.
# Nox1 inh = blocks human NADPH oxidase 1 activity | inhibition, % at 6.7 µM | HT29 cells, luminol chemiluminescence ROS | 16,000 tested, 0.81% active | Q9Y5S8
# PME-1 Maybr inh = Maybridge compound blocking human PME-1 | recombinant PME-1, FP-Rh probe fluorescence polarization | inhibition, % at 9 µM | 16,000 tested, 0.5% active | AID 2291 | Q9Y570; in the data active = inhibition above about 30%
# S1P1 ag = activates the human S1P1 receptor; AID 1044; activation, % at 4.5 µM; P21453; 16,000 tested, 1.5% active; S1P1 agonist cell-based reporter assay; in the data active = activation above about 80%
# Luminol counter = luminol signal inhibition, Nox1 inhibitor counter-screen; AID 1823; inhibition, % at 6.7 µM; 16,000 tested, 0.4% active; HRP/luminol/H2O2 chemiluminescence counterscreen; note: reference of the scale not given here
# NOTCH ag = agonists of NOTCH signaling. AID 434982. NOTCH signaling luciferase reporter cells, luminescence. 15,000 tested, 0.4% active. activation, % at 2.5 µM; in the data active = activation above about 2.2%
# rat GALR2 ag = GALR2 (rat) receptor agonism | cell-based GALR2 agonist screen | activation, % at 10 µM | 16,000 tested, 0.5% active; in the data active = activation above about 15%
# Target sequence (O08726 whole entry, looked up): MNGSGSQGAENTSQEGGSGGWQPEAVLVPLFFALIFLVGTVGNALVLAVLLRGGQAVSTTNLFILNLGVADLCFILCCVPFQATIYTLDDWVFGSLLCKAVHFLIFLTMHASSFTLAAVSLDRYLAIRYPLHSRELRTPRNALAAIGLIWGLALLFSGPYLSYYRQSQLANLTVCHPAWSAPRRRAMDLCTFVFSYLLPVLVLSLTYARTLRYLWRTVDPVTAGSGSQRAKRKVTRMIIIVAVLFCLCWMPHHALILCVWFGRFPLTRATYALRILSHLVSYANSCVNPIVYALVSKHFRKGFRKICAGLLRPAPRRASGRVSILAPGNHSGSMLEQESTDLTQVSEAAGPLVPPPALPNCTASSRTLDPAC
# * = called active by the depositor; . = no result shown. Cut-off read from the data, not from the text of the source, unless noted: active = inhibition above about 75%; inactive = the rest.
SMILES,Nox1 inh,PME-1 Maybr inh,S1P1 ag,Luminol counter,NOTCH ag,rat GALR2 ag
CC(ONC(=O)c1cc(C(F)(F)F)cc(C(F)(F)F)c1)C(=O)Nc1ccc(Cl)cc1 (centres undefined),-25,0,110*,2,0,-8
CCOC(=O)/C(C#N)=C/Nc1cc(F)ccc1C,-14,1,-8,-1,0,-8
Nc1ccc(C(=O)O)c2c(C(=O)O)cccc12,29,49*,-5,25,0,-8
CCCCNC(=O)NNc1cc(N(C)C)c(C#N)c(N(C)C)n1,11,0,3,7,0,-5
COc1ccc(CNC(=S)NCCCO)cc1,-51,4,-9,98*,-1,-3
CN(NC(=O)Nc1c(Cl)cccc1Cl)C(=S)SCc1c(F)cccc1Cl,-5,-11,-10,-3,0,-6
Cc1cc(/C=N\NC(N)=S)c2c(C)ccc(C(C)C)cc1-2,-2,6,-12,7,0,-3
COc1ccccc1NC(=S)Nc1ccccn1,-22,4,-10,2,-1,-5
CCCc1nn(C)cc1C(=O)NCC(=O)OCC,-28,2,-17,-3,0,1
S=c1[nH]nc(-c2ccc(Cl)cc2)n1-c1ccccc1,-4,-1,-6,4,0,-5
Cc1nnsc1-c1n[nH]c(=S)n1C1CC1,12,5,-13,99*,0,-5
CS(=O)(=O)/C(C#N)=C/c1ccccc1OCc1c(Cl)cccc1Cl,21,7,30,-8,0,18*
COc1ccc(C(=O)NNc2c([N+](=O)[O-])cc(C(F)(F)F)cc2[N+](=O)[O-])cc1,89*,5,61,4,1,-4
COc1ccc(Oc2c(Cl)cnn(-c3ccc(F)c(Cl)c3)c2=O)cc1,2,4,-9,-6,-1,-5
Nc1cnc(Oc2c(Cl)cccc2Cl)c(C(F)(F)F)c1,-21,4,86*,3,-1,-5
O=c1c(Nc2ccc(OC(F)(F)F)cc2)c(Nc2ccc(OC(F)(F)F)cc2)c1=O,6,30*,-1,-4,0,-3
FC(F)(F)c1ccnc(NCc2ccco2)n1,-20,4,-8,-2,-1,-8
CC1(C)CC(=O)c2c(SCCOC(=O)Nc3ccc(OC(F)(F)F)cc3)sc(C#N)c2C1,40,-53,-19,-4,1,-10
O=C(NNC(=O)c1ccc(C#Cc2ccccc2)o1)Nc1ccc(OC(F)(F)F)cc1,-4,-19,-4,-2,0,-7
COC(=O)c1sccc1NC(=O)Nc1cc(C)oc1C(F)(F)F,-47,2,-31,0,0,-3
Cc1nnsc1C(=O)N1CCC(C(F)(F)F)CC1,6,4,-3,-6,0,-2
N#CC(C#N)=Cc1ccc(-c2cc(C(F)(F)F)cc(C(F)(F)F)c2)s1,37,-10,11,0,0,5
Cc1ccccc1/C(N)=N/OC(=O)c1ccc(C(C)(C)C)s1,12,3,103*,-4,0,-2
CSC(=NCc1sccc1CSc1ccc(Cl)cc1)NC#N,-64,4,97*,-1,-1,-5
Cc1ccc(C)c(N=Cc2cc(Cl)cc(Cl)c2O)c1,9,8,10,4,0,16*
SMILES,Nox1 inh,PME-1 Maybr inh,S1P1 ag,Luminol counter,NOTCH ag,rat GALR2 ag
CCOC(=O)C/C(=N\NC(N)=O)C(F)(F)F,-24,-10,-6,4,0,-4
N#CCS(=O)(=O)c1ccco1,-60,2,-9,-2,0,-8
O=C(c1ccc2c(c1)CCC2)C1CCC1,-39,-1,-8,1,-1,46*
N#Cc1c(C(F)(F)F)cc(-c2cccs2)nc1OCC(=O)c1ccccc1,-92,-1,39,3,1,-4
Cc1[nH]c(=S)c(C#N)c(C)c1N=Nc1ccccc1,-63,2,-7,2,0,-1
O=c1[nH]ccc2c1c(=O)[nH]c1ccccc12,-15,2,62,1,0,-11
COc1cc(C(C)=O)ccc1CN1CCOCC1,-71,-3,-2,2,0,-5
Cc1csc2ncnc(NCCc3ccc(Cl)cc3)c12,8,6,102*,-4,-6,-8
S=c1[nH]nc(CSc2nc(-c3ccccc3)cn2-c2ccccc2)n1-c1ccccc1,-12,3,-37,2,0,-8
COc1ccc(-c2c(C#N)c(=O)[nH]c3c2c(C)nn3-c2ccccc2)cc1,-1,5,1,-3,0,-6
CC(=O)c1ccc(Sc2cccc(C(F)(F)F)c2)c([N+](=O)[O-])c1,-8,32*,11,2,0,-12
COC(=O)c1ccccc1NC(=S)Nc1ccc(Cl)cn1,18,6,-7,98*,0,-1
CCOC(=O)c1cnc(SCc2ccc(Cl)cc2)nc1C(F)(F)F,18,4,81*,-3,-1,-7
c1ccc2c(c1)-c1ccccc1C2c1ccncc1,23,-10,9,-7,2.3*,-4
O=[N+]([O-])c1cc(Cl)c(N2CCOCC2)cc1N1CCOCC1,-74,-4,-18,7,6.3*,-8
Cc1ccc(S(=O)(=O)c2ccc(C(=O)Nc3ccc(Cl)cc3)cc2[N+](=O)[O-])cc1,-49,-96,33,4,0,-11
C#CCOC(=O)Nc1cnc(Oc2c(Cl)cccc2Cl)c(C(F)(F)F)c1,-62,-21,99*,5,0,-10
CCOC(=O)C1CCN(C(=O)Nc2c(-c3ccccc3)noc2C)CC1,-16,-1,-6,0,2.7*,-10
CCOC(=O)c1sc(-c2ccccc2)nc1C,-45,-2,97*,2,-1,0
CCCS(=O)(=O)/C(C#N)=C/c1cc(C(F)(F)F)cc(C(F)(F)F)c1,-66,-3,-3,3,-1,-3
Nn1c(-c2ccc(Cl)cc2)n[nH]c1=S,20,5,-7,99*,0,-7
CCOC(=O)c1sc(COc2cccc(Cl)c2)nc1C,-11,0,91*,0,-1,-7
ON/C=N/c1nnc(Cc2ccc(F)cc2)s1,-23,0,-3,1,0,-4
CSC(=CC(=O)c1ccncc1)SC,-18,3,-5,-5,3.5*,-6
Cc1noc(-c2ccccc2)c1NC(=O)Nc1cc(C2CC2)nn1C,-5,1,5,3,-1,-10
Cc1nn(C)c(Sc2ccc(C(F)(F)F)cn2)c1[N+](=O)[O-],-8,4,-8,-7,.,-8
CCOC(=O)c1sc(SCc2ccc(Cl)cc2)nc1C,-9,0,77,-3,-1,-8
CCOC(=O)c1cc(NC(=O)Nc2cccc(Cl)c2)ccc1Oc1cncc(Cl)c1,7,-184,80*,-4,2,-12
O=C(O)c1nnn(Cc2ccccc2)c1C(=O)O,-14,4,-7,-6,0,-4
Cn1cnc([N+](=O)[O-])c1Sc1ccc(C(F)(F)F)cn1,-88,0,2,3,-1,35*

# Screening data as filed in PubChem BioAssay.
